Source: PubChem BioAssay (Tox21)
Where “and” joins values, the source holds several entries; their conditions need not be identical. Identical values can stand only once. Records with an inconclusive call do not appear. More than one record can exist for a structure, and the calls need not agree. Calls of active or inactive are those of the source. Unless noted, the call rests on the fitted dose curve.

What was measured:
[1] = Nuclear factor erythroid 2-related factor 2/antioxidant responsive element (Nrf2/ARE) small molecule agonists: qHTS cell viability counter screen in human keratinocytes (AID 1919968; active means well fitted curve in the direction sought with a large enough effect in the repeat runs; an effect the other way counts as inactive or inconclusive; further: nearly all actives have a fitted effect of over 55% in size; further: potency means the concentration at half of the fitted maximal effect)
Summary of the method: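 Cytotoxicity was multiplexed with the Nrf2/ARE luciferase assay in the same wells. Stably transfected HaCaT keratinocytes were treated with test compounds for 23 h at 37 C. Cell viability was then measured by CellTiter-Fluor fluorescence.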

[2] = Nuclear factor erythroid 2-related factor 2/antioxidant responsive element (Nrf2/ARE) small molecule agonists: luciferase reporter gene qHTS assay in human keratinocytes (AID 1919969); further: nearly all actives have a fitted effect of over 35% in size; further: potency means the concentration at half of the fitted maximal effect
[3] = target: Gonadotropin-releasing hormone receptor (Homo sapiens) (UniProt P30968); test: Human gonadotropin-releasing hormone receptor (GnRHR) small molecule agonists, calcium flux assay in GnRHR-HEK293 cells (AID 1920063); further: nearly all actives have a fitted effect of over 35% in size
Summary of the method: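 Agonist activity was measured as intracellular calcium flux in HEK293 cells engineered to stably express human GnRHR. After dye loading for 1 hour at 37 C, compounds in DMSO were added and fluorescence was followed for 3 minutes.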

[4] = target: KiSS-1 receptor (Homo sapiens) (UniProt Q969F8); test: Human kisspeptin (KISS1R) small molecule agonists, calcium flux assay in KISS1R-HEK293 cells (AID 1920064; active means well fitted curve in the direction sought with a large enough effect in the repeat runs; an effect the other way counts as inactive or inconclusive)
Summary of the method: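 Agonist activity is monitored as intracellular calcium rise in engineered HEK293 cells carrying human KISS1R. Cells are dye-loaded for 1 h at 37 C before compound addition, and fluorescence is recorded for 3 min.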

[5] = G protein-coupled receptor (GPCR) small molecule agonists, calcium flux assay: HEK293 wild type cell line counter screen (AID 1920065)
Summary of the method: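 Seed cells, incubate 18 h (37 C, 5% CO2); add calcium dye, 1 h at 37 C; pin-transfer compounds, ATP control or DMSO; read fluorescence 480/540 nm each second for 3 min.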

[6] = p53 small molecule agonists, cell-based qHTS assay with human liver microsomes (AID 1963577);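 further: p53 response element beta-lactamase reporter cells with liver microsomes plus NADPH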
Summary of the method: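 HLM-supplemented p53RE-bla reporter assay: 16 h compound exposure at 37 C, microsomes and NADPH each 0.5 mg/mL final, read by fluorescence intensity.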

[7] = p53 small molecule agonists, cell-based qHTS assay with rat liver microsomes (AID 1963578)
Summary of the method: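 Quantitative HTS of the Tox21 10K library: p53RE-bla cells, rat liver microsomes plus NADPH at 0.5 mg/mL final each, 16 h at 37 C, beta-lactamase fluorescence detection.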

[8] = p53 small molecule agonists, cell-based qHTS assay with rat liver microsomes: qHTS cell viability counter screen (AID 1963580); further: nearly all actives have a fitted effect of over 45% in size; further: potency means the concentration at half of the fitted maximal effect
Summary of the method: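 Luminescent ATP readout (CellTiter-Glo, 30 min at room temperature) reports viability of p53RE-bla HCT-116 cells after 16 h at 37 C with test compounds under metabolic activation by rat liver microsomes and NADPH at 0.5 mg/mL final each.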

[9] = p53 small molecule agonists, cell-based qHTS assay (AID 1963582; active means well fitted activation curve with a large enough effect in the signal ratio in the repeat runs, not every such curve was filed as active; the % refers to the signal ratio)
Summary of the method: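 Cells carrying a p53-responsive bla reporter are treated with test compounds for 16 h at 37 C; beta-lactamase activity is then detected with LiveBLAzer B/G FRET substrate after 2 h at room temperature.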

[10] = target: 5-hydroxytryptamine receptor 2A (Homo sapiens) (UniProt P28223); test: 5-hydroxytryptamine receptor 2A (HTR2A) small molecule antagonists, cell-based qHTS assay (AID 1963586); further: nearly all actives have a fitted effect of over 45% in size
Summary of the method: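 CHO cells stably expressing human HTR2A were plated for 18 h at 37 C, then loaded with calcium dye for 1 h. Compounds were preincubated 5 min at room temperature before DOI (4 nM solution) was added. Kinetic fluorescence was read for 3 min.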

[11] = cAMP Responsive Elements (CRE) small molecule agonists, cell-based qHTS assay (AID 1963590)
Summary of the method: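 Cells carrying a CRE-driven beta-lactamase reporter (HEK 293T) are seeded, incubated overnight (18 h), and treated with test compounds for 3 h at 37 C; reporter activity is then detected with a FRET substrate after 2 h at room temperature.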

[12] = target: Beta-2 adrenergic receptor (Homo sapiens) (UniProt P07550); test: Adrenergic beta2 receptor (ADRB2) small molecule antagonists, cell-based qHTS assay (AID 1963592); further: series mostly up to about 92 µM; nearly all actives have a fitted effect of over 50% in size
Summary of the method: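 Assay format: CHO-ADRB2 cells, 18-20hr seeding at 37C/5% CO2, then compound plus 1nM isoproterenol agonist mix for 0.5hr RT. Homogeneous time-resolved fluorescence cAMP detection after 1hr, expressed as 665/615 nm ratio.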

[13] = target: Beta-2 adrenergic receptor (Homo sapiens) (UniProt P07550); test: Adrenergic beta2 receptor (ADRB2) small molecule agonists, cell-based qHTS assay (AID 1963593);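 further: CHO cells stably overexpressing human ADRB2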
Summary of the method: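 CHO cells stably over-expressing ADRB2 were plated overnight at 37C, then dosed with compounds plus a stimulation mix containing 100uM IBMX and 25uM Ro-20-1724 for 0.5hr at room temperature. cAMP was measured by HTRF competition, 1hr.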

[14] = target: D(2) dopamine receptor (Homo sapiens) (UniProt P14416); test: Dopamine D2 receptor (DRD2) small molecule agonists, cell-based qHTS assay (AID 1963594); further: nearly all actives have a fitted effect of over 35% in size; further: potency means the concentration at half of the fitted maximal effect
Summary of the method: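 HEK293 cells stably expressing DRD2 were cultured 24 h at 37 C, then given Ro20-1724 (0.1 mM final) and compounds for 10 min at room temperature. NKH477 (200nM) was then added for 30 min. cAMP was read by HTRF.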

[15] = target: D(2) dopamine receptor (Homo sapiens) (UniProt P14416); test: Dopamine D2 receptor (DRD2) small molecule antagonists, cell-based qHTS assay (AID 1963595; active means well fitted inhibition curve with a large enough effect in the signal ratio in the repeat runs, with a control signal flat; the % refers to the signal ratio)
Summary of the method: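 In this cell-based antagonist screen, compounds act for 10 min at room temperature before a 30 min challenge with 12 nM quinpirole and 200 nM NKH477. cAMP is quantified by HTRF competition in DRD2-HEK293 cells containing 0.1 mM Ro20-1724.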

[16] = p53 small molecule agonists, cell-based qHTS assay with human liver microsomes: qHTS cell viability counter screen (AID 1963579); further: nearly all actives have a fitted effect of over 45% in size
Summary of the method: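 Viability of p53RE-bla cells is measured as CellTiter-Glo luminescence following a 16 h, 37 C incubation with compound, liver microsomes from human donors and NADPH.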

[17] = target: 5-hydroxytryptamine receptor 2A (Homo sapiens) (UniProt P28223); test: 5-hydroxytryptamine receptor 2A (HTR2A) small molecule agonists, cell-based qHTS assay (AID 1963587); further: nearly all actives have a fitted effect of over 30% in size; further: potency means the concentration at half of the fitted maximal effect
Summary of the method: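 HTR2A-CHO cells, plated 18 h at 37 C/5% CO2, dye-loaded 1 h at 37 C; compounds in DMSO added by pin tool (agonist mode). Intracellular calcium flux read as kinetic fluorescence on FDSS over 2 min at 1 s intervals.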

[18] = target: Muscarinic acetylcholine receptor M1 (Homo sapiens) (UniProt P11229); test: Cholinergic receptor muscarinic 1 (CHRM1) small molecule antagonists, cell-based qHTS assay (AID 1963588); further: nearly all actives have a fitted effect of over 40% in size; further: potency means the concentration at half of the fitted maximal effect
Summary of the method: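 Compounds were tested at 15 concentrations in three independent runs. Dye-loaded CHRM1-CHO cells were exposed 5 min at room temperature before stimulation by acetylcholine added at 50nM. Intracellular calcium was read kinetically on FDSS for 3 min.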

[19] = cAMP Responsive Elements (CRE) small molecule antagonists, cell-based qHTS assay (AID 1963591; active means well fitted inhibition curve with a large enough effect in the signal ratio in the repeat runs, not every such curve was filed as active; the % refers to the signal ratio)
Summary of the method: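 Cells (CRE-bla HEK 293T, DMEM with 10% dialyzed FBS and 25 mM HEPES) are seeded and incubated 18 h. Compounds are added with NKH477 agonist at 0.25 uM final for 3 h, then FRET substrate for 2 h.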

[20] = p53 small molecule agonists, cell-based qHTS assay: qHTS cell viability counter screen (AID 1963581); further: nearly all actives have a fitted effect of over 45% in size; further: potency means the concentration at half of the fitted maximal effect
Summary of the method: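 Viability was counter-screened in parallel with the p53 agonist reporter by measuring intracellular ATP luminescence in the same HCT-116 p53RE-bla wells after 16 h compound treatment at 37 C.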

Measured: Potency

Beta-2 adrenergic receptor (Homo sapiens), sequence (P07550 whole entry, looked up): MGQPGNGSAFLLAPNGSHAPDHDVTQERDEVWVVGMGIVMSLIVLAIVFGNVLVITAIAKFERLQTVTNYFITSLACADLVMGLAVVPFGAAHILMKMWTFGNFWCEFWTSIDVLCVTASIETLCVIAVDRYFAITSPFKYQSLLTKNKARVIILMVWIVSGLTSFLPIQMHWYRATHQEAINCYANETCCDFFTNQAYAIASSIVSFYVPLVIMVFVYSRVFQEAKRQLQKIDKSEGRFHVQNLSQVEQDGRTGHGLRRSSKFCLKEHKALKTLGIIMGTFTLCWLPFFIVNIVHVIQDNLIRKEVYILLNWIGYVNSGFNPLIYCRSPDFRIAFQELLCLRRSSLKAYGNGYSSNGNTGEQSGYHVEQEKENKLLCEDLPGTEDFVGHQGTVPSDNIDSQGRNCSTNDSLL
D(2) dopamine receptor (Homo sapiens), sequence (P14416 whole entry, looked up): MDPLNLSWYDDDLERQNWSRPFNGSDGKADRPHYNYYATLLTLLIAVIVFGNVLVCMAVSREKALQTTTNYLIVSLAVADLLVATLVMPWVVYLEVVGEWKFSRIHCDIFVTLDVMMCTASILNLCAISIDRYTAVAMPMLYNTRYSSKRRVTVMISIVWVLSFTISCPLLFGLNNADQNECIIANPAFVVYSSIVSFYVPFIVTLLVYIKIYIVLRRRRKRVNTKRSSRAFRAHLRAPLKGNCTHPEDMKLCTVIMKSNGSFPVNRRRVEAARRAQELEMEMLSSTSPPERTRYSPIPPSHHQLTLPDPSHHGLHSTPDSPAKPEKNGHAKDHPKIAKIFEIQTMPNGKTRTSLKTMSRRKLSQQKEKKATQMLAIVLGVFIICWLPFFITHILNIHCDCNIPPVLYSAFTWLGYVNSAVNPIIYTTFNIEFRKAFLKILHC
Muscarinic acetylcholine receptor M1 (Homo sapiens), sequence (P11229 whole entry, looked up): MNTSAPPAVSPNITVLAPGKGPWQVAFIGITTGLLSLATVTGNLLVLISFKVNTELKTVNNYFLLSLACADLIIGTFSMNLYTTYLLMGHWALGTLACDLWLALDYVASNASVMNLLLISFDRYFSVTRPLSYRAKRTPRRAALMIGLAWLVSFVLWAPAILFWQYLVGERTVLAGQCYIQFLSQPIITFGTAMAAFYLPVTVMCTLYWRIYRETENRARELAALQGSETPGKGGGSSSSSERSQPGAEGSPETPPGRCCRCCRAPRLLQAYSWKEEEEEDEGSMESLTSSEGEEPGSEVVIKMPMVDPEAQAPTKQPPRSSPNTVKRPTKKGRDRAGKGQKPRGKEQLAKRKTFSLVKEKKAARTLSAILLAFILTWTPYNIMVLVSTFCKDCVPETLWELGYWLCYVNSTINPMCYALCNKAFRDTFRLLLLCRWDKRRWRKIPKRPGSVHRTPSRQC
KiSS-1 receptor (Homo sapiens), sequence (Q969F8 whole entry, looked up): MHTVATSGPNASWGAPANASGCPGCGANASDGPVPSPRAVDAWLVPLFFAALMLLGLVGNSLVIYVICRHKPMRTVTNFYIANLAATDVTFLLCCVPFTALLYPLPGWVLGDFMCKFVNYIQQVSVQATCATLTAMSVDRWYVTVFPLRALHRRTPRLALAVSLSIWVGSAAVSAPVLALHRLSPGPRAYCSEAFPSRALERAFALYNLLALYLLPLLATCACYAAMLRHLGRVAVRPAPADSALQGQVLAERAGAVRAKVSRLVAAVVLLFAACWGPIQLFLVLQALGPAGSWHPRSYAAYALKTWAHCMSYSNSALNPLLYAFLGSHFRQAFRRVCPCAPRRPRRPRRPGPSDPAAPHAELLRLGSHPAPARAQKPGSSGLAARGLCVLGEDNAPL
5-hydroxytryptamine receptor 2A (Homo sapiens), sequence (P28223 whole entry, looked up): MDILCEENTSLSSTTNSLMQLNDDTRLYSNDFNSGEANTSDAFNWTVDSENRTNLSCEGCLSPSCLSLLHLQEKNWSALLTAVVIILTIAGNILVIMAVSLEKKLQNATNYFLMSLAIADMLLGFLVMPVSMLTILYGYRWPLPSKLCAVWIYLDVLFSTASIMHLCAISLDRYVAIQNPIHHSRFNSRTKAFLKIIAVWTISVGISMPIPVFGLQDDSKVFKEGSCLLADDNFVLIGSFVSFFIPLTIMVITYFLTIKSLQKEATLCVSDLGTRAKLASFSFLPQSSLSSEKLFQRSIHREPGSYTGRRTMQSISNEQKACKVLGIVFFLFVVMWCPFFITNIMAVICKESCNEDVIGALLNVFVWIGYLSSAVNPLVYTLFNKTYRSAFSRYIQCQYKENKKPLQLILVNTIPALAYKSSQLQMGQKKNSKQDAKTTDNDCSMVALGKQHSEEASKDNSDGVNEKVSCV
Gonadotropin-releasing hormone receptor (Homo sapiens), sequence (P30968 whole entry, looked up): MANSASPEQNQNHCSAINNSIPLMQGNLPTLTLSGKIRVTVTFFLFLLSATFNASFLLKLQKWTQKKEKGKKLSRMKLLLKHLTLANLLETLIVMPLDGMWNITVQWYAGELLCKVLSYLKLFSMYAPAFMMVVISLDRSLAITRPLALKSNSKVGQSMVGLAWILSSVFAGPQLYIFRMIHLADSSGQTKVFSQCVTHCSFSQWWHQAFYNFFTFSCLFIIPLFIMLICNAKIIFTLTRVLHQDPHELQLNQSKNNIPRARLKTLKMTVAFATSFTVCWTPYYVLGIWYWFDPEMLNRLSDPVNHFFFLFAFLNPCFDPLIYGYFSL

CC1=C(/C=C/C(C)=C/C=C/C(C)=C/C(=O)Nc2ccc(O)cc2)C(C)(C)CCC1
active: [1] 49.8 µM and 13.3 µM | [2] 2.22 µM and 2.11 µM
not listed: [16] | [17] | [18] | [19] | [20]
inactive: all other assays above

NCCCCCCN
inactive and 16.8 µM (active): [18]
not listed: [8] | [20]
inactive: all other assays above

O=C(O)Cc1ccccc1Nc1c(Cl)cccc1Cl
not listed: [10] | [13] | [16] | [17] | [18]
inactive: all other assays above

CCCOC(=O)c1cc(O)c(O)c(O)c1
not listed: [9] | [11] | [15] | [16] | [20]
inactive: all other assays above

O=S(=O)(O)c1ccc2nc(-c3ccccc3)[nH]c2c1
active: [8] 15.5 µM
not listed: [16] | [20]
inactive: all other assays above

COC(=O)c1cccnc1
not listed: [16]
inactive: all other assays above

COc1cc([C@@H]2c3cc4c(cc3[C@H](O)[C@H]3COC(=O)[C@H]23)OCO4)cc(OC)c1OC
active: [2] 54.4 nM and 53.1 nM
not listed: [10] | [11] | [16] | [17] | [18] | [19] | [20]
inactive: all other assays above

C[C@]12CC[C@@H]3c4ccc(O)cc4CC[C@H]3[C@@H]1CC[C@@H]2O
not listed: [8] | [10] | [13] | [17] | [18] | [20]
inactive: all other assays above

COc1cc(OC)c(C(=O)CCCN2CCCC2)c(OC)c1
not listed: [10] | [16] | [17] | [18]
inactive: all other assays above

CCCCOC(=O)c1ccc(N)cc1
not listed: [10] | [16] | [17] | [18]
inactive: all other assays above

CC(C)=CCC/C(C)=C/C=O
not listed: [13] | [16] | [19]
inactive: all other assays above

FC(F)(F)c1ccc(Cl)c(Cl)c1
not listed: [16] | [19]
inactive: all other assays above

CC(C)CCCCCCCOC(=O)CCCCC(=O)OCCCCCCCC(C)C
not listed: [13] | [15] | [16] | [18]
inactive: all other assays above

C=CC(=O)OCCOCCOCCOCCOC(=O)C=C
active: [1] 61.4 µM and 48.1 µM | [2] 24.5 µM and 27.1 µM
not listed: [8] | [11] | [13] | [17] | [19] | [20]
inactive: all other assays above

NC(N)=NC(=O)c1nc(Cl)c(N)nc1N
not listed: [10] | [16] | [17] | [18]
inactive: all other assays above

CCCCCCCC(=O)OC
inactive and 61.1 µM (active): [14]
not listed: [16]
inactive: all other assays above

CCN(CC)CCOC(=O)c1ccc(N)cc1
not listed: [7] | [8] | [10] | [13] | [17] | [18] | [20]
inactive: all other assays above

O=S1(=O)CC=CC1
37.6 µM (active) and inactive: [17]
not listed: [6]
inactive: all other assays above

Clc1cc(Cl)c(Cl)cc1Cl
inactive and 16.2 µM (active): [20]
not listed: [6] | [11]
inactive: all other assays above

CCC(C)C=O (centres undefined)
not listed: [6]
inactive: all other assays above

Cc1ccc(S(=O)(=O)O)cc1C
not listed: [7] | [14]
inactive: all other assays above

CC1(C)O[C@@H]2C[C@H]3[C@@H]4C[C@H](F)C5=CC(=O)CC[C@]5(C)[C@H]4[C@@H](O)C[C@]3(C)[C@]2(C(=O)CO)O1
not listed: [7] | [10] | [11] | [13] | [17] | [18] | [19] | [20]
inactive: all other assays above

OB(O)O
not listed: [7] | [12]
inactive: all other assays above

CC(C)(C)[C@@H](O)[C@@H](Cc1ccc(Cl)cc1)n1cncn1
not listed: [7]
inactive: all other assays above

Nc1c2c(nc3ccccc13)CCCC2
48.6 µM (active) and inactive: [2]
54.5 µM (active) and inactive: [1]
not listed: [7] | [10] | [11] | [13] | [17] | [18]
inactive: all other assays above

CCCCC(CC)COC(=O)C(C#N)=C(c1ccccc1)c1ccccc1 (centres undefined)
not listed: [7] | [12] | [17]
inactive: all other assays above

CC(O)CO (centres undefined)
not listed: [8] | [10] | [16] | [17] | [18]
inactive: all other assays above

C=C(CC(=O)O)C(=O)O
not listed: [6] | [19]
inactive: all other assays above
